# Measured values taken from PMC7862700, “An all-to-all approach to the identification of sequence-specific readers for epigenetic DNA modifications on cytosine”.
# Legend:
# Assay in all cases: DAPPL (digital affinity profiling via proximity ligation, sequencing); 10 mM Tris-HCl pH 7.5, 50 mM NaCl, 1 mM DTT, 4% glycerol, room temperature, 30 min; GST-TFs on glutathione beads, 16-mer random dsDNA library, 0.1% formaldehyde crosslink after washing; high values mean tight binding
# FEV = molecular target: T1, FEV (Homo sapiens, UniProt Q99581 1-238); details: protein: recombinant; tags: N-terminal GST; dsDNA, one strand shown
# T1 sequence: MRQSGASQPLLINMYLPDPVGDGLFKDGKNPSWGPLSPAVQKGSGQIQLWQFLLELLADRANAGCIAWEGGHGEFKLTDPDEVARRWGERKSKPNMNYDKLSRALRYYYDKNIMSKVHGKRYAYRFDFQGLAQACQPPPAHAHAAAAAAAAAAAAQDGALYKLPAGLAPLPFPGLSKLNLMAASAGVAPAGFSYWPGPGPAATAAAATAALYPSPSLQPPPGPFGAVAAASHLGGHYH
# Method in brief: (§1)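 In yeast, human transcription factors were expressed with a GST fusion, then pulled down on glutathione beads and given DNA barcodes. Pooled with a tag-only sample, they were exposed to 200 nmole of a 16-mer random double-stranded DNA library (Tris/NaCl/DTT/glycerol buffer, room temperature, 30 min), washed, crosslinked with 0.1% formaldehyde, proximity-ligated using BsaI/T4 ligase for 1 h at 37 °C, PCR-amplified and read on an Illumina NextSeq500. Each hexamer's frequency of reads for a factor, divided by the matching frequency for the tag-only sample, gives the binding signal.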
# ETV5 = ETV5 (Homo sapiens, UniProt P41161 1-510); details: protein: recombinant; tags: N-terminal GST; dsDNA, one strand shown
# Chain of ETV5 (P41161 whole entry): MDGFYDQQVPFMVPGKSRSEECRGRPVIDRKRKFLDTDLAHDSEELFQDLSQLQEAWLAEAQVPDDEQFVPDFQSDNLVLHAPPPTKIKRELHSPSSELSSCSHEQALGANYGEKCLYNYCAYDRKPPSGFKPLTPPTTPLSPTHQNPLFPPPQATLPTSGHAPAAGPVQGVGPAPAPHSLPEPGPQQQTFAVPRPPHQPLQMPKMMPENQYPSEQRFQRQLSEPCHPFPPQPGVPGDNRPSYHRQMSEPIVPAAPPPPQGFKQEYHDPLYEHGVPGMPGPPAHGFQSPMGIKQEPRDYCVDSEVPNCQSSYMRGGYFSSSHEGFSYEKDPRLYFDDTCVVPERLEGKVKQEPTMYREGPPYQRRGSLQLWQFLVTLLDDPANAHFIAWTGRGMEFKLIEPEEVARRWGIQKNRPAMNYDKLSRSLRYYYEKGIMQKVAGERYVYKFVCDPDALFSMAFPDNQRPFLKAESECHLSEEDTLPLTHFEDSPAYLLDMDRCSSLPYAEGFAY
# Method in brief: as §1
# HSF1 = HSF1 (Homo sapiens, UniProt Q00613 1-529); details: protein: recombinant; tags: N-terminal GST; chain copies: 3; dsDNA, one strand shown
# Chain of HSF1 (Q00613 whole entry): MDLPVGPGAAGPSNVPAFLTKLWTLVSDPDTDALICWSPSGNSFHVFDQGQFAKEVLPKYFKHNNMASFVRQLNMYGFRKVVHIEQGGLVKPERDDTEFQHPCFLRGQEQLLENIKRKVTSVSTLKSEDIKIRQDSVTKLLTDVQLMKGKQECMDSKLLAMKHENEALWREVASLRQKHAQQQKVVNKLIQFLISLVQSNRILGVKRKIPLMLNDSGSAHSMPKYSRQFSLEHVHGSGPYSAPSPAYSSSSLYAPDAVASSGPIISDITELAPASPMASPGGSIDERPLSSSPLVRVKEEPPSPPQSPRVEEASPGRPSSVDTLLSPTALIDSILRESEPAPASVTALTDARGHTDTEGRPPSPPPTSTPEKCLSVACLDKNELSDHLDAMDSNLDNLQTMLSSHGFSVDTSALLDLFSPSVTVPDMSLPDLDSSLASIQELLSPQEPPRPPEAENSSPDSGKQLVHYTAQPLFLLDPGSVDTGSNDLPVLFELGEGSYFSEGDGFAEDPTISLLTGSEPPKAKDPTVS
# Method in brief: as §1
# SPIC = molecular target: T2, SPIC (Homo sapiens, UniProt Q8N5J4 1-248); details: protein: recombinant; tags: N-terminal GST; dsDNA, one strand shown
# T2 sequence: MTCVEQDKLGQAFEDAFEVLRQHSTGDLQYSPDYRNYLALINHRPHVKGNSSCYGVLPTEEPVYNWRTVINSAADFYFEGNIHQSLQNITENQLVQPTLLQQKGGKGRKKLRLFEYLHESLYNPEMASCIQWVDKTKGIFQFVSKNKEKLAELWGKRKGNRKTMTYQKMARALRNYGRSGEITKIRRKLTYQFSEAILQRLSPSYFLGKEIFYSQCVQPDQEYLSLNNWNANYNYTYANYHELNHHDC
# Method in brief: as §1
# ELF4 = ELF4 (Homo sapiens, UniProt Q99607 1-663); details: protein: recombinant; tags: N-terminal GST; dsDNA, one strand shown
# Chain of ELF4 (Q99607 whole entry): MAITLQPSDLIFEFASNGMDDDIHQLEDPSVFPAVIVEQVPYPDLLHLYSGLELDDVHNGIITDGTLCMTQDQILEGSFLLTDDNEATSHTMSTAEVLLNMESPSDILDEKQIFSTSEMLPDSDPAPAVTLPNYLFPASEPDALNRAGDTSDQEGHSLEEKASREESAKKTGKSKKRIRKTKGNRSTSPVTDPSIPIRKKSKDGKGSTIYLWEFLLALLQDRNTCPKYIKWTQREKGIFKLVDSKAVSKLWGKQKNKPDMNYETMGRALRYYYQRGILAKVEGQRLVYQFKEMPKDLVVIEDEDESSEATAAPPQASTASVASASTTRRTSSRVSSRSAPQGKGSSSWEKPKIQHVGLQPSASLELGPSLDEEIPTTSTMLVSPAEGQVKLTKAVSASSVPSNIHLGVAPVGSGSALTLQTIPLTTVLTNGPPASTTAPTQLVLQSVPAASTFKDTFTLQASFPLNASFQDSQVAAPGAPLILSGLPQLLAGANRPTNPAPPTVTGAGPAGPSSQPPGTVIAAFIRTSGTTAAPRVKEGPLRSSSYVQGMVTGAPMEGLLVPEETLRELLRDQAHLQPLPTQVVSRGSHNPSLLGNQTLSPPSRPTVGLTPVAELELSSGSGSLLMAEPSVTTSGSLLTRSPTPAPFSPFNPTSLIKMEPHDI
# Method in brief: as §1
# ELK4 = molecular target: T3, ELK4 (Homo sapiens, UniProt P28324-2 1-405); details: protein: recombinant; tags: N-terminal GST; dsDNA, one strand shown
# T3 sequence: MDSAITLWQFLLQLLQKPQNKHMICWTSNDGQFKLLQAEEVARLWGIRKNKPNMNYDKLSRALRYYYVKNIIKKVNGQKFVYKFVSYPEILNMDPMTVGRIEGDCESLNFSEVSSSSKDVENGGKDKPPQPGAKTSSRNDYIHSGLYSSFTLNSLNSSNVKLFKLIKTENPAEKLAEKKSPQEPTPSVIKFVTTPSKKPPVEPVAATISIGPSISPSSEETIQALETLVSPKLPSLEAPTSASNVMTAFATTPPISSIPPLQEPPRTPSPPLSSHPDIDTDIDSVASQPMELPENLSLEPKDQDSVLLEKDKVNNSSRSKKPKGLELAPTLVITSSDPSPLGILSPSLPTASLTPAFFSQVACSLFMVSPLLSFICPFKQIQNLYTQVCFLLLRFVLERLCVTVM
# Method in brief: as §1
# ETV2 = molecular target: T4, ETV2 (Homo sapiens, UniProt O00321 1-342); details: protein: recombinant; tags: N-terminal GST; dsDNA, one strand shown
# T4 sequence: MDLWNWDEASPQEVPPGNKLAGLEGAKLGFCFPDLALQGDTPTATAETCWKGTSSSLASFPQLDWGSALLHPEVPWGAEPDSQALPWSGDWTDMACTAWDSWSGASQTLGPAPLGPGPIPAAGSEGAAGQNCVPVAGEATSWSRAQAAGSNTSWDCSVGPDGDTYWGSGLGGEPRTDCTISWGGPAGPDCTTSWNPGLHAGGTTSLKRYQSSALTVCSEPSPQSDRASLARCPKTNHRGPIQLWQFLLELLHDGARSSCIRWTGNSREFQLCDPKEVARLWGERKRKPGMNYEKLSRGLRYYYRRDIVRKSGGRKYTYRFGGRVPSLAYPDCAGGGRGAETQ
# Method in brief: as §1
# ELF3 = molecular target: T5, ELF3 (Homo sapiens, UniProt P78545 1-371); details: protein: recombinant; tags: N-terminal GST; dsDNA, one strand shown
# T5 sequence: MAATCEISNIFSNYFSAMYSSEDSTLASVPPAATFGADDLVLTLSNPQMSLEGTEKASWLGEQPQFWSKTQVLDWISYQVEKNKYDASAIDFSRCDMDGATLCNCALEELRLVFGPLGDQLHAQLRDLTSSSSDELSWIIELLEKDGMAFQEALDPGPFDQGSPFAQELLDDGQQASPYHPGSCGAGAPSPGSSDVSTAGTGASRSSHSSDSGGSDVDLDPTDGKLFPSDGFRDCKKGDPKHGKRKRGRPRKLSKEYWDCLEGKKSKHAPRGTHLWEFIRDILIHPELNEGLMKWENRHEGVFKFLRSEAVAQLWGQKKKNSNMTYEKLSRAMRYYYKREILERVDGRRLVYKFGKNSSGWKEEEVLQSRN
# Method in brief: as §1
# CRX = CRX (Homo sapiens, UniProt O43186 1-299); details: protein: recombinant; tags: N-terminal GST; dsDNA, one strand shown
# Chain of CRX (O43186 whole entry): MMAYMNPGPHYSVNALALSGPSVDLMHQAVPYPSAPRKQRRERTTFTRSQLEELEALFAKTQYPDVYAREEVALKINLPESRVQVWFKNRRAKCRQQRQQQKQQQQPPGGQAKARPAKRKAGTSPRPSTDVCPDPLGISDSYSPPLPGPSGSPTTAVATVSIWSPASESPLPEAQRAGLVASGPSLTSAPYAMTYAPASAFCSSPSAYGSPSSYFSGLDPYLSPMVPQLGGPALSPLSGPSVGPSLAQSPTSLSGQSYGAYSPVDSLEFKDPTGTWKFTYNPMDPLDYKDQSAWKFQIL
# Method in brief: as §1
# ETV1 = ETV1 (Homo sapiens, UniProt P50549 1-477); details: protein: recombinant; tags: N-terminal GST; dsDNA, one strand shown
# Chain of ETV1 (P50549 whole entry): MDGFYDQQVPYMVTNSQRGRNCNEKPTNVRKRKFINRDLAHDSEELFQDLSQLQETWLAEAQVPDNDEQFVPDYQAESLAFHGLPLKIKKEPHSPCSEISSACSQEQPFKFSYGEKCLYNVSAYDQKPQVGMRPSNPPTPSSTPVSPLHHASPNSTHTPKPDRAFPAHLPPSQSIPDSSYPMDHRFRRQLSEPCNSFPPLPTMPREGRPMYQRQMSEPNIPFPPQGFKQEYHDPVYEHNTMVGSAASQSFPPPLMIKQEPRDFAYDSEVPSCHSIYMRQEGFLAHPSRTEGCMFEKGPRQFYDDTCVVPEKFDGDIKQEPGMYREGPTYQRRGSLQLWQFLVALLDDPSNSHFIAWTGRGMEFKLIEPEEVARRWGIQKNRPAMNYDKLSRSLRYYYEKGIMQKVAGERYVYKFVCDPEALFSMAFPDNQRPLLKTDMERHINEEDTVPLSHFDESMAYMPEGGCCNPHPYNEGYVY
# Method in brief: as §1
# ERF = molecular target: T6, ERF (Homo sapiens, UniProt P50548 1-548); details: protein: recombinant; tags: N-terminal GST; dsDNA, one strand shown
# T6 sequence: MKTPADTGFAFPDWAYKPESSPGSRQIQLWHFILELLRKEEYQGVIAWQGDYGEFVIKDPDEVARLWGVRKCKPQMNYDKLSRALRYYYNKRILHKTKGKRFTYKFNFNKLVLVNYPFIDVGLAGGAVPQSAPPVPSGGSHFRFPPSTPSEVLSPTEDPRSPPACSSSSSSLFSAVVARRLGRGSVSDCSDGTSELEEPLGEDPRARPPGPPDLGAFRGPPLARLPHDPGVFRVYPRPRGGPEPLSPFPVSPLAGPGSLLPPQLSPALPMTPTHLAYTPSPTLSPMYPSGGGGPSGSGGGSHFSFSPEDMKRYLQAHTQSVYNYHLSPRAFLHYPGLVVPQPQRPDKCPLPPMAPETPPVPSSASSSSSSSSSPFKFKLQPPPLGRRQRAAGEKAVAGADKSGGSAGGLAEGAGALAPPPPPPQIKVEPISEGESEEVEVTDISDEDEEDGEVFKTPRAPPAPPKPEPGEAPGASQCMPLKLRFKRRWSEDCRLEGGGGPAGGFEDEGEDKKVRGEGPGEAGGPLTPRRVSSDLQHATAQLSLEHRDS
# Method in brief: as §1
# ETV3L = molecular target: T7, ETV3L (Homo sapiens, UniProt Q6ZN32 1-361); details: protein: recombinant; tags: N-terminal GST; dsDNA, one strand shown
# T7 sequence: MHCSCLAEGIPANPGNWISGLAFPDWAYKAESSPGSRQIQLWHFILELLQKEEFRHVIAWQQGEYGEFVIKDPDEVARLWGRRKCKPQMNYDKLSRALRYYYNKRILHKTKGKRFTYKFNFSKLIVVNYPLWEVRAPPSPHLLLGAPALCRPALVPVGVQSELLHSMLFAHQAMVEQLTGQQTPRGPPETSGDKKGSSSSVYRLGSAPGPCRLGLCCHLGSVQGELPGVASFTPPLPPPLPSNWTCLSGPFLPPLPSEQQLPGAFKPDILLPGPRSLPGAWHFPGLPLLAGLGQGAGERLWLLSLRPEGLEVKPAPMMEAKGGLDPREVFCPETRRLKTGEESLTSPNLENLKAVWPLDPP
# Method in brief: as §1
# ETS2 = molecular target: T8, ETS2 (Homo sapiens, UniProt P15036 1-469); details: protein: recombinant; tags: N-terminal GST; dsDNA, one strand shown
# T8 sequence: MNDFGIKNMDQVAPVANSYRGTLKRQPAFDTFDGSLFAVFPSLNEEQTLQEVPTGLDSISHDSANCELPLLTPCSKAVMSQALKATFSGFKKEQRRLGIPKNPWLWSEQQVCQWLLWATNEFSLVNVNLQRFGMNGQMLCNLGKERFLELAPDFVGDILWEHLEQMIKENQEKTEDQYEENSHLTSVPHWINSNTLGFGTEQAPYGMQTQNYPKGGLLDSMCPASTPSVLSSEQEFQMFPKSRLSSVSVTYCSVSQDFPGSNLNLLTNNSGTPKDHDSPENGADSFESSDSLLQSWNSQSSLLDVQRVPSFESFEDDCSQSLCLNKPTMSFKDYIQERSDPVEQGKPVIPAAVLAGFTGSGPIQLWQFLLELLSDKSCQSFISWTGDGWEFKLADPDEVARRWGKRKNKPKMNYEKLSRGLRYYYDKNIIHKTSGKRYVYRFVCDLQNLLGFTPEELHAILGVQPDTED
# Method in brief: as §1
# SPDEF = molecular target: T9, SPDEF (Homo sapiens, UniProt O95238 1-335); details: protein: recombinant; tags: N-terminal GST; dsDNA, one strand shown
# T9 sequence: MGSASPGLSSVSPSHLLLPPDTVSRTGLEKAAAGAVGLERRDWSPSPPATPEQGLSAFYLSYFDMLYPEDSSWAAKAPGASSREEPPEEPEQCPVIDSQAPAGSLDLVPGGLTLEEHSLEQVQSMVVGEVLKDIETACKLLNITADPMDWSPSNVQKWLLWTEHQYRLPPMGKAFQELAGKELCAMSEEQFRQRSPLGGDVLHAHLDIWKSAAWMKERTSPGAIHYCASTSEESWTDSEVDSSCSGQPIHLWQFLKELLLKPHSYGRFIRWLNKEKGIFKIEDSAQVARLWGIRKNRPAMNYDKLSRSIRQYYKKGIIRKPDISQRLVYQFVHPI
# Method in brief: as §1
# ETV7 = molecular target: T10, ETV7 (Homo sapiens, UniProt Q9Y603 1-341); details: protein: recombinant; tags: N-terminal GST; dsDNA, one strand shown
# T10 sequence: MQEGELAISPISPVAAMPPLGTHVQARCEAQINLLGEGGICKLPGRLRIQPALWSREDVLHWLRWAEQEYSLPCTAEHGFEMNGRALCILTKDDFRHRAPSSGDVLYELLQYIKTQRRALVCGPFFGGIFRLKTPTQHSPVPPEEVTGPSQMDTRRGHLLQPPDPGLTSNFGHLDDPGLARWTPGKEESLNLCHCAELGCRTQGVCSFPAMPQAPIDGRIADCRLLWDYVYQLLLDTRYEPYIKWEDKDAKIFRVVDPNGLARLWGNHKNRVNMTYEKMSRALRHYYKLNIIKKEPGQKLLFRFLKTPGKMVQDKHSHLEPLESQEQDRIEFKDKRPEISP
# Method in brief: as §1
# ELF5 = molecular target: T11, ELF5 (Homo sapiens, UniProt Q9UKW6-2 1-255); details: protein: recombinant; tags: N-terminal GST; dsDNA, one strand shown
# T11 sequence: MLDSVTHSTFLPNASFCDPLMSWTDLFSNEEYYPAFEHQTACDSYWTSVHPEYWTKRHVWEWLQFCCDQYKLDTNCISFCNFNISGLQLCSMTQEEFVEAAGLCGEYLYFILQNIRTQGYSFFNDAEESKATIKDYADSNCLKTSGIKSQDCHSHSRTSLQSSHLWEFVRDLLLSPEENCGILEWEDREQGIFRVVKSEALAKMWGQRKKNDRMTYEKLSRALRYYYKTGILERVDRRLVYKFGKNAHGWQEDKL
# Method in brief: as §1
# ETV3 = molecular target: T12, ETV3 (Homo sapiens, UniProt P41162-2 1-143); details: protein: recombinant; tags: N-terminal GST; dsDNA, one strand shown
# T12 sequence: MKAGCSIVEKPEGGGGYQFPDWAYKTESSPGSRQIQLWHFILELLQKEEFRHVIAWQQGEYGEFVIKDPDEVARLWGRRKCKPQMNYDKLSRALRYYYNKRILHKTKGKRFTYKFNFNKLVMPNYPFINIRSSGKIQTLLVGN
# Method in brief: as §1
# ETV6 = ETV6 (Homo sapiens, UniProt P41212 1-452); details: protein: recombinant; tags: N-terminal GST; dsDNA, one strand shown
# Chain of ETV6 (P41212 whole entry): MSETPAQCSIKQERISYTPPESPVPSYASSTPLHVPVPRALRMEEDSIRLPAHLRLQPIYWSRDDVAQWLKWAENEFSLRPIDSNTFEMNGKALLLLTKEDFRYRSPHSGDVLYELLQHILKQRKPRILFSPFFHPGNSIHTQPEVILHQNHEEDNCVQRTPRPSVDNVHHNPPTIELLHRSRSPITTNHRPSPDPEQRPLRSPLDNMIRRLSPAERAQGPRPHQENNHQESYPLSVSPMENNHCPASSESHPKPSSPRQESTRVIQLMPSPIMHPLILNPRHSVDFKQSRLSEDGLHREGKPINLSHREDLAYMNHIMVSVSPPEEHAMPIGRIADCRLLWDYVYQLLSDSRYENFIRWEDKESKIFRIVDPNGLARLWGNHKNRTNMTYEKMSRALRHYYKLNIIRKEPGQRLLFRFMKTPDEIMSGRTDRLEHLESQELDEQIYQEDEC
# Method in brief: as §1
sequence,measurement,setting,value
GCCTTG,binding signal,FEV,"1.13 fold enrichment (6-mer frequency, TF over GST control)"
same,binding signal,ETV5,"1.34 fold enrichment (6-mer frequency, TF over GST control)"
same,binding signal,HSF1,"1.06 fold enrichment (6-mer frequency, TF over GST control)"
same,binding signal,SPIC,"1.31 fold enrichment (6-mer frequency, TF over GST control)"
same,binding signal,ELF4,"1.21 fold enrichment (6-mer frequency, TF over GST control)"
same,binding signal,ELK4,"1.17 fold enrichment (6-mer frequency, TF over GST control)"
same,binding signal,ETV2,"1.09 fold enrichment (6-mer frequency, TF over GST control)"
same,binding signal,ELF3,"1.23 fold enrichment (6-mer frequency, TF over GST control)"
same,binding signal,CRX,"1.05 fold enrichment (6-mer frequency, TF over GST control)"
same,binding signal,ETV1,"1.18 fold enrichment (6-mer frequency, TF over GST control)"
same,binding signal,ERF,"1.16 fold enrichment (6-mer frequency, TF over GST control)"
same,binding signal,ETV3L,"1.34 fold enrichment (6-mer frequency, TF over GST control)"
same,binding signal,ETS2,"1.25 fold enrichment (6-mer frequency, TF over GST control)"
same,binding signal,SPDEF,"1.13 fold enrichment (6-mer frequency, TF over GST control)"
same,binding signal,ETV7,"1.3 fold enrichment (6-mer frequency, TF over GST control)"
same,binding signal,ELF5,"1.17 fold enrichment (6-mer frequency, TF over GST control)"
same,binding signal,ETV3,"1.14 fold enrichment (6-mer frequency, TF over GST control)"
same,binding signal,ETV6,"1.16 fold enrichment (6-mer frequency, TF over GST control)"
